AmpC inh detg: qHTS Inhibitors of AmpC Beta-Lactamase (assay with detergent); P00811; AmpC hydrolysis of nitrocefin, absorbance 480 nm, 0.01% Triton; Potency, µM (titrated, usually from 114 µM), actives largely listed as inhibitors; 370,000 tested, 0.041% active; AID 485294, 2010; further: nearly all actives have a fitted effect of over 25% in size
Target sequence (P00811 whole entry, looked up): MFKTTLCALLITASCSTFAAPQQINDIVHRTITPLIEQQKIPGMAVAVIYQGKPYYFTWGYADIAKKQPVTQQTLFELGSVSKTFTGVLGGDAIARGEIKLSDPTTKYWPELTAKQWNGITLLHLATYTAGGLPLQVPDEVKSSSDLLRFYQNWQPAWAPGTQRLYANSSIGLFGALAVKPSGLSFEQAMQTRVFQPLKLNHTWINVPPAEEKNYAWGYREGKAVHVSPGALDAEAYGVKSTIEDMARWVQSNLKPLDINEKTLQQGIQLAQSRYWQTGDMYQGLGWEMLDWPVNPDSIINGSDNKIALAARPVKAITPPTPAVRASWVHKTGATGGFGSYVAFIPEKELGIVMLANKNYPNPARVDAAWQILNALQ
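20 mM phosphate pH 7.0 + 0.01% (detergent screen) or 0.0001% Triton X-100; 5.3 nM AmpC reagent; cpd preinc 15 min RT; nitrocefin (800 uM stock) to start; A480 q20 s × 4 min; Activity was normalised to no-enzyme and no-compound control wells.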
AmpC no deterg: qHTS Inhibitors of AmpC Beta-Lactamase (assay without detergent) | AmpC nitrocefin hydrolysis, absorbance 480 nm, 0.0001% Triton | Potency, µM (titrated, usually from 57.1 µM), actives largely listed as inhibitors | 330,000 tested, 0.52% active; further: nearly all actives have a fitted effect of over 20% in size
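20 mM phosphate pH 7.0 + 0.01% (detergent screen) or 0.0001% Triton X-100; 5.3 nM AmpC reagent; cpd preinc 15 min RT; nitrocefin (800 uM stock) to start; A480 q20 s × 4 min; Activity was normalised to no-enzyme and no-compound control wells.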
Vaccinia Venus: qHTS for Stage-Specific Inhibitors of Vaccinia Orthopoxvirus: Venus Reporter Primary qHTS; Potency, µM (top dose mostly 36.5 µM), actives largely listed as inhibitors; AID 720580, 2013; Vaccinia virus Venus reporter expression, fluorescence; 330,000 tested, 0.46% active; calls by dose curve; tested in A549 cells; further: nearly all actives have a fitted effect of over 30% in size
Vaccinia mCherry: qHTS for Stage-Specific Inhibitors of Vaccinia Orthopoxvirus: mCherry Reporter Primary qHTS; Vaccinia virus mCherry reporter infection, fluorescence; Potency, µM (highest dose often 36.5 µM), actives largely listed as inhibitors; 310,000 tested, 0.63% active; calls by dose curve; tested in A549 cells; further: nearly all actives have a fitted effect of over 35% in size
SARS PLpro yeast: qHTS of Yeast-based Assay for SARS-CoV PLP | S. cerevisiae expressing SARS-CoV PLpro, growth rescue | Potency, µM (top dose mostly 32.9 µM), most hits filed as activators | 330,000 tested, 0.19% active | AID 485353, 2010; calls by dose curve; further: nearly all actives have a fitted effect of over 55% in size
Each line names hits and unclear results; the compound was inactive in the other large screens. An excerpt weighted towards active compounds, which were near 1.3% of everything screened. Unless noted, the call rests on the fitted dose curve; in most records, active means well fitted curve in the direction sought with a large enough effect; inconclusive means small, poorly fitted or top-dose-only effect, or another doubt; inactive means no such curve, though single readings can be large; an effect the other way counts as inactive or inconclusive.

Cc1cccc(C)c1NC(=O)C(=O)NCCCN1CCOCC1	Vaccinia Venus 2µM, Vaccinia mCherry 6.3µM
CCOC(=O)CCC(=O)N1CCNC(=O)C1	AmpC no deterg 11µM
CCC(CC)N=C1NS(=O)(=O)c2cc([N+](=O)[O-])ccc21	Vaccinia Venus inconclusive, Vaccinia mCherry 13µM
Cc1cc(-c2ccnc(-n3ncc(C(=O)N(C)CC(O)c4ccccc4)c3C)n2)c(C)s1 (configuration not stated)	none (no result: AmpC inh detg, AmpC no deterg, SARS PLpro yeast)
CCC[C@H](CN[C@@H](CNC)[C@H](C)CC)NCCc1cc(C(F)(F)F)cc(C(F)(F)F)c1	Vaccinia Venus 20µM, Vaccinia mCherry inconclusive
C[C@@H]1CN(Cc2ccc3c(c2)CN(C(=O)CN2CCOc4ccccc4C2)CCO3)C[C@H](C)O1	none (no result: AmpC inh detg, AmpC no deterg, SARS PLpro yeast)
COc1ccc(/C=C/C(=O)c2ccc(O)cc2)cc1COc1ccc(F)cc1	AmpC no deterg 11µM
O=C(c1ccc2nc(N3CCCCC3)sc2c1)N1CCN(Cc2ccc3c(c2)OCO3)CC1	AmpC inh detg inconclusive, AmpC no deterg 32µM
Cc1ccc(C)c(NC(=S)NCc2ccc3[nH]c4c(c3c2)CCCC4)c1	AmpC no deterg 35µM
CC(C)(C)c1ccc(C(=O)N2CCC3(CC2)CC3C(=O)NCCc2ccccn2)cc1 (configuration not stated)	none (no result: AmpC inh detg, AmpC no deterg, SARS PLpro yeast)
CSc1ncccc1C(=O)NCc1ccc(C)cc1	Vaccinia Venus 10µM, Vaccinia mCherry inconclusive
c1coc(CNc2ncnc3c2[nH]c2ccccc23)c1	Vaccinia Venus inconclusive (no result: AmpC inh detg, AmpC no deterg, SARS PLpro yeast)
CCOc1ccccc1NC(=O)C1CCCN1S(=O)(=O)c1ccc2nc(-c3ccccc3)[nH]c2c1 (configuration not stated)	none (no result: AmpC no deterg, SARS PLpro yeast)
COc1ccc(CCNC(=O)c2cnn(-c3nccc(-c4cccs4)n3)c2C)cc1OC	Vaccinia Venus inconclusive (no result: AmpC inh detg, AmpC no deterg, SARS PLpro yeast)
Cc1snc(SCc2ccc(F)cc2)c1C#N	none
CC1CCN(c2ccc(-c3nc(C(C)C)no3)cc2[N+](=O)[O-])CC1	none (no result: AmpC no deterg, SARS PLpro yeast)
CC[C@]12c3[nH]c4cc(-c5ccco5)ccc4c3CCN1C(=O)[C@@H](CC(=O)NCc1cccc(C(F)(F)F)c1)C[C@@H]2C(=O)N1CCN(C(=O)C2CC2)CC1	Vaccinia Venus inconclusive, Vaccinia mCherry inconclusive (no result: AmpC inh detg)
CC1CCN(c2nc3c(c(=O)n(C)c(=O)n3C)n2Cc2ccccc2)CC1	Vaccinia mCherry 20µM
O=C(c1ccccc1)c1coc2c1C(=O)c1ccccc1C2=O	none
CCCCN(CC)CCCNC(=O)c1ccc2c(c1)N(Cc1ccc(C)cc1)C(=O)c1ccccc1S2	Vaccinia Venus inconclusive, Vaccinia mCherry 13µM (no result: AmpC no deterg, SARS PLpro yeast)
O=C1C=C(N2CCOCC2)c2ccccc2C1=O	AmpC inh detg inconclusive, Vaccinia Venus 11µM, Vaccinia mCherry inconclusive
O=C1c2ccccc2C(=O)c2c1oc(C(F)(F)F)c2C(=O)c1ccccc1	Vaccinia Venus 3.2µM, Vaccinia mCherry 4.5µM
CCN(CC)S(=O)(=O)c1ccc(C(=O)NCc2ccc3[nH]c4c(c3c2)CCCC4)cc1	AmpC no deterg 25µM
Oc1cc(-c2cccs2)cc2c1OCCN(Cc1cn[nH]c1-c1ccc(Cl)cc1)C2	none (no result: AmpC inh detg, AmpC no deterg, SARS PLpro yeast)
COCC1CCCN(Cc2ccc3c(c2)CN(C(=O)c2cc(-c4ccccc4)n[nH]2)CCO3)C1 (configuration not stated)	none (no result: AmpC inh detg, AmpC no deterg, SARS PLpro yeast)
CC(C)CCNC(=O)C(c1ccc(O)cc1)N(Cc1cccs1)C(=O)C1COc2ccccc2O1 (configuration not stated)	AmpC inh detg inconclusive, Vaccinia Venus 28µM, Vaccinia mCherry 11µM
C=CC(=O)Nc1cccc(Oc2ncnc3[nH]cc(-c4cnc5ccccc5c4)c23)c1	Vaccinia Venus 11µM, Vaccinia mCherry inconclusive (no result: AmpC inh detg)
CCC[C@@H](CN[C@@H](CNC)[C@H](C)CC)NCC1CCC(C(C)(C)C)CC1 (some centres not stated)	Vaccinia Venus 13µM, Vaccinia mCherry inconclusive
Cc1ccc(O)c(/C=N/NC(=O)c2[nH]ncc2Br)c1	none
COc1ccc(C=CC(=O)c2ccc(OCc3ccccc3)c(OC)c2)cc1OC	Vaccinia Venus 11µM, Vaccinia mCherry 28µM (no result: AmpC inh detg, AmpC no deterg, SARS PLpro yeast)
Cc1cnc(NC(=O)CCCc2nc3ccccc3s2)s1	Vaccinia Venus 5.6µM (no result: Vaccinia mCherry)
COc1ccc(C(c2c(C)[nH]n(C(N)=S)c2=O)C(C#N)C#N)cc1 (configuration not stated)	none
O=C(NCc1nnc2n1CCN(Cc1ccc(C(F)(F)F)cc1)CC2)c1cccc(F)c1	none (no result: AmpC inh detg, AmpC no deterg, SARS PLpro yeast)
O=C1N[C@@H](Cc2ccccc2)COC(=O)[C@@H](Cc2ccc(F)cc2)CC/C=C/C[C@H]1CC(=O)N(CCO)Cc1ccccc1	Vaccinia Venus 11µM, Vaccinia mCherry inconclusive (no result: AmpC inh detg)
Cc1ccccc1-c1nc(NCCN(C)C)nc2ccsc12	none (no result: AmpC inh detg, AmpC no deterg, SARS PLpro yeast)
CCCCCCCCO	none
CCOc1ncccc1C(=O)NCc1ccc(C)cc1	none
CCCOc1cccc(-c2cc(C(=O)NN)c3ccccc3n2)c1	AmpC no deterg 10µM
O=c1c2ccccc2nc(/C=C/c2ccc([N+](=O)[O-])o2)n1-c1ccc(O)cc1	Vaccinia mCherry 3.5µM
O=Nc1c(O)n(Cc2ccccc2)c2ccccc12	Vaccinia mCherry inconclusive
CN(C)c1ccc(/C=C/c2ccnc3ccc(I)cc23)cc1	none (no result: AmpC inh detg, AmpC no deterg, SARS PLpro yeast)
COc1ncnc2c1sc1nc(-c3ccccc3)c3c(c12)CCCC3	AmpC inh detg inconclusive (no result: Vaccinia Venus, Vaccinia mCherry)
Cc1nc2ccc(C(=O)N3CCc4c(cnc(C)c4CNC(=O)/C=C/c4cccs4)C3)cc2nc1C	none (no result: AmpC inh detg, AmpC no deterg, SARS PLpro yeast)
COc1ccc2c(c1)c(=O)c(C(=O)c1ccc(F)cc1)cn2CC(=O)Nc1ccc(F)cc1	AmpC inh detg inconclusive
Clc1ccc2[nH]c3c(N4CCC5(CC4)OCCO5)ncnc3c2c1	AmpC inh detg inconclusive, Vaccinia Venus 8.9µM, Vaccinia mCherry 8.9µM
Cc1cc(C)cc(C(=O)NCc2nc(-c3cccc(NC(=O)c4ccccn4)c3)oc2C)c1	none (no result: AmpC inh detg, AmpC no deterg, SARS PLpro yeast)
CCCC(=O)NC(c1ccccc1)c1ccc2cccnc2c1O (configuration not stated)	Vaccinia Venus inconclusive, Vaccinia mCherry inconclusive, SARS PLpro yeast inconclusive
O=C(CCC1N=C2c3ccccc3N=C(SCc3cccc(Cl)c3)N2C1=O)N1CCN(c2ccccc2)CC1 (configuration not stated)	Vaccinia Venus inconclusive, Vaccinia mCherry 8.9µM (no result: AmpC no deterg, SARS PLpro yeast)
CC(C)CC(=O)N1CCN(c2ccc([N+](=O)[O-])cc2Cl)CC1	none (no result: Vaccinia Venus, Vaccinia mCherry)
Cc1ccccc1-c1nc2c(=O)n(C)c(=O)nc-2n(C)n1	Vaccinia Venus 0.89µM, Vaccinia mCherry 2.8µM (no result: AmpC inh detg, AmpC no deterg, SARS PLpro yeast)
Cc1ccccc1C(=O)NC(C)c1nnc2n1CCN(Cc1ccccc1F)CC2 (configuration not stated)	none (no result: AmpC inh detg, AmpC no deterg, SARS PLpro yeast)
CCc1nnc(NC(=O)c2ccc(S(=O)(=O)N3CCCC(C)C3)cc2)s1 (configuration not stated)	none
O=C(O)COc1ccccc1-c1nc(-c2ccccc2)c(-c2ccccc2)[nH]1	AmpC no deterg 3.2µM (no result: Vaccinia Venus, Vaccinia mCherry)
Cc1ncc2c(c1CNS(=O)(=O)N(C)C)CCN(C(=O)/C=C/c1cccc(F)c1)C2	none (no result: AmpC inh detg, AmpC no deterg, SARS PLpro yeast)
O=c1[nH]c(=O)n(C2OC(CO)C(O)C2O)cc1F (configuration not stated)	Vaccinia Venus inconclusive, Vaccinia mCherry 1µM (no result: AmpC inh detg, AmpC no deterg, SARS PLpro yeast)
CCC1(C2CCN(Cc3cccc4ccccc34)CC2)NC(=O)N(Cc2ccc3c(c2)OCO3)C1=O (configuration not stated)	none (no result: AmpC inh detg, AmpC no deterg, SARS PLpro yeast)

Compound activity from PubChem BioAssay.
